This note sets out measurements from PubChem BioAssay (NCATS).

A short description of assay [1]: Primary qHTS for Huh7 cytotoxicity: counterscreen for inhibitors of MERS-S pseudotyped particle cell entry (AID 1479147). For activity change, negative = cytotoxicity: % is set by controls: 0 for no effect and ±100 for the full control effect. The conditions noted are these: outcome: dose series up to 57.1 µM unless noted. In general terms: In qHTS, concentration-response curves come from the screen itself.
Assay [2] in a line: Primary qHTS for inhibitors of MERS-S pseudo-typed particle cell entry (AID 1479149). For activity change, negative = inhibition: % is set by controls: 0 for no effect and ±100 for the full control effect. Note: nearly all actives have a fitted effect of over 60% in size. Particulars: outcome: dose series up to 57.1 µM unless noted.
Assay [3] can be described thus: Primary qHTS for Vero E6 cytotoxicity: counterscreen for inhibitors of SARS-S pseudo-typed particle cell entry (AID 1479150). For activity change, negative = cytotoxicity: % is set by controls: 0 for no effect and ±100 for the full control effect. Particulars: outcome: dose series up to 57.1 µM unless noted.
Assay [4] is described as follows: Cytotoxicity counterscreen for inhibitors of SARS-CoV-2 cell entry (AID 1645845). For activity change, negative = cytotoxicity: % is set by controls: 0 for no effect and ±100 for the full control effect. Note: nearly all actives have a fitted effect of over 50% in size. Particulars: outcome: dose series up to 57.1 µM unless noted. The method, boiled down: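 48 h compound treatment (after 1 h preincubation), HEK293-ACE2 cells, 37 C/5% CO2; ATP luminescence endpoint; normalized to cell wells and media blanks.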
For orientation: Counterscreens check selectivity or assay interference.

The nature of assay [5]: Primary qHTS to identify inhibitors of SARS-CoV-2 cell entry (AID 1645846). Note: nearly all actives have a fitted effect of over 45% in size. Particulars: SARS-CoV-2 pseudovirus cell entry assay, luminescence. In short, it runs like this: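 HEK293-ACE2 (Expi293F, stable hACE2), 1500 cells/well, o/n 37C; cpd 23 nL pin, 1 h; MLV-PP w/ SARS-CoV-2-S (Wuhan-Hu-1, Δ19 C-term); 48 h 37C; Bright-Glo luminescence; normalized vs S-PP and bald PP.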

In assay [6] the target is Glutathione peroxidase 1 (Homo sapiens) (UniProt P07203). Nature of the assay: Primary qHTS Assay for Inhibitors of Recombinant Selenoprotein Glutathione Peroxidase 1 (GPX1) (AID 1845191; active = well fitted inhibition curve with a large enough effect; note: % is set by controls: 0 for no effect and ±100 for the full control effect; nearly all actives have a fitted effect of over 65% in size). The method, boiled down:
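10 nM GPX1 + cpd, 30 min RT; start w/ 1 mM GSH, 0.5 mM cumene hydroperoxide, 0.5 mM NADPH, 100 nM GR, 0.01% BSA; buffer 50 mM Tris-HCl pH 7.5, 2 mM EDTA, 150 mM NaCl; Fl 340/450, 0 & 15 min.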

Assay [7] concerns the target Phospholipid hydroperoxide glutathione peroxidase GPX4 (Homo sapiens) (UniProt P36969). Nature of the assay: Primary qHTS Assay for Inhibitors of Recombinant Selenoprotein Glutathione Peroxidase 4 (GPX4) (AID 1845192; active = well fitted inhibition curve with a large enough effect; note: % is set by controls: 0 for no effect and ±100 for the full control effect; nearly all actives have a fitted effect of over 65% in size). In short, it runs like this: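 NADPH consumption, followed by fluorescence at 340/450 nm between 0 and 15 min, reports GPX4 activity via coupled glutathione reductase (100 nM). Enzyme 200 nM was pre-exposed to compound 30 min; 0.5 mM cumene hydroperoxide and 1 mM GSH served as substrates.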

The target in assay [8] is Bile acid receptor (Homo sapiens) (UniProt Q96RI1). Nature of the assay: qHTS assay for small molecule agonists of farnesoid X receptor signaling (AID 588527).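 Note: 0% = vehicle basal and 100% = reference agonist.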 Particulars: HEK293T FXR-UAS-bla, beta-lactamase ratio, 16 h; stronger effect = higher value. The method, boiled down: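 Agonist-mode beta-lactamase reporter in GeneBLAzer FXR-UAS-bla HEK293T cells, titration up to 92 uM, 16 h exposure at 37 C, CCF4 fluorescence. Response scaled to DMSO (0%) and 100 uM chenodeoxycholic acid (100%), then Hill-fitted for EC50 and efficacy.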

Assay [9] deals with Peroxisome proliferator-activated receptor delta (Homo sapiens) (UniProt Q03181). Nature of the assay: qHTS assay for small molecule agonists of peroxisome proliferator-activated receptor delta signaling (AID 588534).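 Note: 0% = DMSO basal wells and 100% = positive control agonist at 10 µM.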 The method, boiled down: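 Cells carrying a PPAR-delta beta-lactamase reporter were treated with compounds for 18 h at 37 °C in agonist mode. CCF4 fluorescence was read after 2 h; EC50 and efficacy from Hill fits.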

The nature of assay [10]: VSVG counterscreen qHTS to identify inhibitors of SARS-CoV-2 cell entry (AID 1645847). Note: potency is the fitted concentration of half-maximal effect; nearly all actives have a fitted effect of over 65% in size. In short, it runs like this: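 Expi293F/hACE2 cells, overnight plating; cpd 1 h, 37C/5% CO2; + VSV-G PP (MLV pseudotyping), 48 h; supernatant removed, Bright-Glo luciferase read. Norm: VSV-G PP and bald PP wells.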
Where [11] appears, read: activity change, negative = inhibition: at 57.1 µM (top of the series) unless noted, outcome: at 57.1 µM (top of the series) unless noted.

Molecules are shown by their SMILES. Several values for one entry are separate records, joined by “and”; a condition that tells them apart may be missing. Identical values can stand only once. Inconclusive results are not listed. Activity calls are given as the source filed them. Unless noted, calls come from the whole dose curve.

Sequence of Glutathione peroxidase 1 (Homo sapiens) (P07203 whole entry, looked up): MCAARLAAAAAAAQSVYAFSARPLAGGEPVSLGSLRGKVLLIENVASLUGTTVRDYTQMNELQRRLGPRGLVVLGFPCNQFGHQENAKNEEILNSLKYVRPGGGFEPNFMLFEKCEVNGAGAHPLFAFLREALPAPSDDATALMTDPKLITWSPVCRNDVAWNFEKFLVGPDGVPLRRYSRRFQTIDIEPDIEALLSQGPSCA
Sequence of Peroxisome proliferator-activated receptor delta (Homo sapiens) (Q03181 whole entry, looked up): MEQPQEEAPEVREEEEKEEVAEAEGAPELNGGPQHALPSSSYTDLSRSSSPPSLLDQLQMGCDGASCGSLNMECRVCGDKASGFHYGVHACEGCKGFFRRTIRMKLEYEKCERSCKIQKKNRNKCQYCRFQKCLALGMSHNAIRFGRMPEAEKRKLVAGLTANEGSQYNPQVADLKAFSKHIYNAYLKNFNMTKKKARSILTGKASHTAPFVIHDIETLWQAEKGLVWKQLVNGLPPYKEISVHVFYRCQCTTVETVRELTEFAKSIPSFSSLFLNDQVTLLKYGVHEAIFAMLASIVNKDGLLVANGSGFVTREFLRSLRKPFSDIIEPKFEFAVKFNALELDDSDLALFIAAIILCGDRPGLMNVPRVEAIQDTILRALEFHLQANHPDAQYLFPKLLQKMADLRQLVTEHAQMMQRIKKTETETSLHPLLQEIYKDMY
Sequence of Bile acid receptor (Homo sapiens) (Q96RI1 whole entry, looked up): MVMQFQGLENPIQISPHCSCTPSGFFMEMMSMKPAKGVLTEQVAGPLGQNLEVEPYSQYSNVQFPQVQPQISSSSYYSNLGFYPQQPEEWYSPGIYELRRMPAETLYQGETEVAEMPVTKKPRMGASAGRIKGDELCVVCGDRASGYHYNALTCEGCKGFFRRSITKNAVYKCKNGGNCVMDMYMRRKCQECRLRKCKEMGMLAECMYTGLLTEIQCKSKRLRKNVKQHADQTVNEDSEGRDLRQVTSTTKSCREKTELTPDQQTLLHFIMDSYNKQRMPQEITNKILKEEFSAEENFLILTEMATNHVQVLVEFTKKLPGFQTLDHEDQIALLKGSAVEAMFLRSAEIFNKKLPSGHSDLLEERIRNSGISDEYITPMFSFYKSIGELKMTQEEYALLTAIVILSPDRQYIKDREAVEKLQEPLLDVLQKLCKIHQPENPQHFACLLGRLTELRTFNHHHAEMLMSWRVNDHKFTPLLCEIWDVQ
Sequence of Phospholipid hydroperoxide glutathione peroxidase GPX4 (Homo sapiens) (P36969 whole entry, looked up): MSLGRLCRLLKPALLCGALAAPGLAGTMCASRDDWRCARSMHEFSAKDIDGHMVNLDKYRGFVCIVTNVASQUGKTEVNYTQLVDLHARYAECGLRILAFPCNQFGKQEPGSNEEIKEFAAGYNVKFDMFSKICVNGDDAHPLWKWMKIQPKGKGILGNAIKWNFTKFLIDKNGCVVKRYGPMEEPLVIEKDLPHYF

`CCCCC[C@@H](O)CC[C@H]1[C@@H]2Cc3cccc(OCC(=O)O)c3C[C@@H]2C[C@@H]1O`: the Potency result in [1], in assay [2], in [3] and in assay [4] was “inactive” in each case. Moreover, the activity change, negative = inhibition in assay [5] (setting [11]) is -4.98%.

Consider `FCOC(C(F)(F)F)C(F)(F)F`, for which the Potency result in assay [1], in [2], in assay [3] and in assay [4] was “inactive” each time. In addition, the activity change, negative = inhibition in assay [5] (setting [11]) was -16%.

Take `CC(C)(C)NCC(O)c1ccc(O)c(CO)n1` (stereo unspecified): the Potency result in [1], in assay [2], in [3], in [4] and in assay [5] (setting [11]) was “inactive” in each case.

With `CS(=O)(=O)OCCCNCCCOS(C)(=O)=O`, the Potency result in [1], in assay [2], in assay [3] and in [4] was “inactive” throughout. Further, in [5] (setting [11]), the activity change, negative = inhibition is -19.8%.

On to `C[N@+]12CCCC[C@@H]1CCC(=C(c1cccs1)c1cccs1)C2`, for which the Potency result in assay [1], in [2], in assay [3] and in assay [4] was “inactive” each time. The activity change, negative = inhibition in assay [5] (setting [11]) was -20.7%.

Regarding `NC(=O)[C@@H]1C[C@]2(NC(=O)NC2=O)c2cc(F)ccc2O1`, the Potency entry in assay [1], in assay [2], in assay [3] and in [4] was “inactive” in each case. For the same molecule, the activity change, negative = inhibition in assay [5] (setting [11]) was -14.3%.

Take `COc1c(O)cc2c(c1O)[C@H]1O[C@@H](CO)[C@H](O)[C@@H](O)[C@@H]1OC2=O`: the Potency result in assay [1], in assay [2], in [3] and in assay [4] was “inactive” in each case. Also, in [5] (setting [11]), the activity change, negative = inhibition is -14.9%.

Regarding `O=P(O)(O)OC1C(OP(=O)(O)O)C(OP(=O)(O)O)C(OP(=O)(O)O)C(OP(=O)(O)O)C1OP(=O)(O)O` (stereo unspecified), the Potency entry in assay [1], in [2], in assay [3] and in [4] was “inactive” in each case. Also, the activity change, negative = inhibition in assay [5] (setting [11]) is -23.6%.

Turning to `CC(C)(C)CC(C)(C)c1cc(Cc2cc(C(C)(C)CC(C)(C)C)cc(-n3nc4ccccc4n3)c2O)c(O)c(-n2nc3ccccc3n2)c1`, the activity change, negative = cytotoxicity in [1] is 1.83% [at 5.34 µM] (inactive); in [3], -1.1% [at 5.34 µM] (inactive). For the same molecule, the outcome in assay [2] is “inactive [at 5.34 µM]”; in assay [4] it was “inactive [at 5.25 µM]”. In addition, in [5] (setting [11]), the activity change, negative = inhibition is -28.1% [at 5.25 µM].

Consider `CS(=O)(=O)Nc1cc2occ(NC=O)c(=O)c2cc1Oc1ccccc1`, for which the Potency result in [1], in assay [2], in assay [3] and in assay [4] was “inactive” throughout. In assay [5] (setting [11]), the activity change, negative = inhibition is -19.1% and -29.3%.

Regarding `CCOC(=O)[C@@H](N)CS`, the Potency result in [1], in assay [2], in [3] and in assay [4] was “inactive” in each case. In addition, in [5] (setting [11]), the activity change, negative = inhibition was -29%.

For `NC(=O)c1ccc[n+]([C@@H]2O[C@H](COP(=O)([O-])OP(=O)(O)OC[C@H]3O[C@@H](n4cnc5c(N)ncnc54)[C@H](O)[C@@H]3O)[C@@H](O)[C@H]2O)c1`, the Potency entry in assay [1], in assay [2], in assay [3] and in assay [4] was “inactive” in each case. Further, the activity change, negative = inhibition in [5] (setting [11]) was -19.8%.

Take `CCCCCCO[C@@H](C)c1cccc(-c2csc(NC(=O)c3cc(Cl)c(/C=C(\C)C(=O)O)c(Cl)c3)n2)c1OC`: the Potency result in assay [1], in [2], in assay [3] and in assay [4] was “inactive” throughout. The activity change, negative = inhibition in [5] (setting [11]) is -33.5%.

As to `CCC(=O)O[C@H]1CC[C@H]2[C@@H]3CC[C@H]4CC(=O)[C@H](C)C[C@]4(C)[C@H]3CC[C@]12C`, the Potency result in assay [1], in assay [2], in [3], in [4], in [6] and in assay [7] was “inactive” throughout. Further, the activity change, negative = inhibition in [5] (setting [11]) is -28.3%.

For the molecule `CC1(C)S[C@@H]2[C@H](NC(=O)[C@H](NC(=O)N3CCN(S(C)(=O)=O)C3=O)c3ccccc3)C(=O)N2[C@H]1C(=O)O`, the Potency result in assay [1], in assay [2], in [3] and in assay [4] was “inactive” each time. Besides, the activity change, negative = inhibition in assay [5] (setting [11]) is -10%.

For the molecule `O=S(=O)(O)c1ccccc1`, in assay [8], the activation is 0.473% (inactive). Further, the call in assay [9] was inactive. Also, the Potency result in assay [1], in assay [2], in assay [3] and in assay [4] was “inactive” in each case. Further, the activity change, negative = inhibition in assay [5] (setting [11]) was -15.3%.

Regarding `CN(C)C1C(=O)C(C(N)=O)=C(O)C2(O)C(=O)C3=C(O)c4c(O)ccc(Cl)c4C(C)(O)C3CC12` (stereo unspecified), the Potency result in [1], in assay [2], in [3], in assay [4] and in assay [6] was “inactive” in each case.

Take `COC1=C(C(=O)O)N2C(=O)[C@@H](NC(=O)[C@H](N)C3=CCC=CC3)[C@H]2SC1`: the Potency result in assay [1], in assay [2], in assay [3] and in [4] was “inactive” in each case. The activity change, negative = inhibition in [5] (setting [11]) is -17.7%.

Regarding `CC(C)N=c1cc2n(-c3ccc(Cl)cc3)c3ccccc3nc-2cc1Nc1ccc(Cl)cc1`, the Potency entry in assay [1], in assay [2], in [3] and in [4] was “inactive” each time. For the same molecule, the activity change, negative = inhibition in [5] (setting [11]) is -33.7%.

Turning to `CO/N=C(/C(=O)N[C@@H]1C(=O)N2C(C(=O)O)=C(CSC(=O)c3ccco3)CS[C@H]12)c1csc(N)n1`, the Potency result in [1], in assay [2], in [3] and in [4] was “inactive” throughout. Besides, the activity change, negative = inhibition in [5] (setting [11]) is -26.3%.

Turning to `COc1cc(/C=C\C(=O)N2CCN(CC(=O)N3CCCC3)CC2)cc(OC)c1OC`, the Potency entry in assay [1], in assay [2], in assay [3], in [4] and in assay [5] (setting [11]) was “inactive” each time.

For `C[C@H]1CNCCCN1S(=O)(=O)c1cccc2cncc(F)c12`, the Potency entry in [1], in [2], in assay [3] and in [4] was “inactive” throughout. The activity change, negative = inhibition in assay [5] (at 27.1 µM (top of the series)) is -27.6%; in [5] (at 57.1 µM (top of the series)) it was -12.6%.

For the molecule `CCCCCCCCCC(=O)OC1CC[C@H]2[C@@H]3CCC4=CC(=O)CC[C@@H]4[C@H]3CC[C@]12C` (stereo partly specified), the Potency result in [1], in [2], in assay [3], in assay [4] and in [6] was “inactive” in each case. In addition, the activity change, negative = inhibition in assay [5] (setting [11]) was 0.678%.

For `OCCCNc1ccccc1`, the Potency result in [1], in assay [2], in assay [3] and in assay [4] was “inactive” in each case. Also, the activity change, negative = inhibition in [5] (setting [11]) was -22.3%.

Consider `C/C(=C\c1csc(C)n1)[C@@H]1C[C@@H]2O[C@]2(C)CCC[C@H](C)[C@H](O)[C@@H](C)C(=O)C(C)(C)[C@@H](O)CC(=O)N1`, for which the Potency result in [1], in assay [2], in assay [3] and in [4] was “inactive” each time. The Potency in assay [10] was 0.152 µM (active).

For the molecule `CO/N=C(/C(=O)N[C@@H]1C(=O)N2C(C(=O)OC(C)OC(C)=O)=C(COC(N)=O)CS[C@H]12)c1ccco1` (stereo partly specified), the Potency entry in assay [1], in [2], in [3] and in assay [4] was “inactive” each time. The activity change, negative = inhibition in assay [5] (setting [11]) is -14.5%.
